# A selection: hits, their analogues and other compounds. The true share with any hit is near 4.7%.
# HepG2 viability – HepG2 cytotoxicity, counter-screen for TGF-b inhibitors. HepG2 CAGA-GFP viability, ATP luminescence, 18 h. Potency, µM (top dose mostly 46.1 µM), without a hit: at the highest dose activity change, negative = cytotoxicity, most hits filed as cytotoxic. 410,000 tested, 0.76% active. AID 588856; note: potency is the fitted concentration of half-maximal effect
#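 CellTiter-Glo luminescence gave cytotoxicity after 18 hours at 37 degrees C. The cells were HepG2 CAGA-GFP in 1% FBS DMEM, stimulated with 500 pg/mL TGF-beta after compound addition. %Activity was normalised to no-cell wells (complete cell-killing) and DMSO (no toxicity), and curves were fitted and classified.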
# ATXN2 expr inh – reduces ATXN2 reporter expression in HEK-293 cells. HEK-293 ATXN2-luciferase reporter, luminescence, 24 h. Potency, µM (series often up to 57 µM), without a hit: at the top dose activity change, negative = inhibition, most hits filed as inhibitors. 360,000 tested, 0.72% active. AID 1745845; note: potency is the fitted concentration of half-maximal effect; % is set by controls: 0 for no effect and ±100 for the full control effect; nearly all actives have a fitted effect of over 55% in size
#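 qHTS (up to 57 uM final) was run with 24 h compound exposure of reporter cells at 37 °C. Each well was multiplexed: SteadyGlo luminescence measured ATXN2-luciferase expression after a fluorogenic Gly-Phe-AFC viability readout (25 uM final).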
# DRD3 agonist – activates the human D3 dopamine receptor; D3R DiscoveRx beta-arrestin cells, luminescence, 90 min; max activation, %; 410,000 tested, 0.58% active; in the data active = max activation above about 30%; note: 0% is about no effect
# Target sequence (P35462 whole entry, looked up): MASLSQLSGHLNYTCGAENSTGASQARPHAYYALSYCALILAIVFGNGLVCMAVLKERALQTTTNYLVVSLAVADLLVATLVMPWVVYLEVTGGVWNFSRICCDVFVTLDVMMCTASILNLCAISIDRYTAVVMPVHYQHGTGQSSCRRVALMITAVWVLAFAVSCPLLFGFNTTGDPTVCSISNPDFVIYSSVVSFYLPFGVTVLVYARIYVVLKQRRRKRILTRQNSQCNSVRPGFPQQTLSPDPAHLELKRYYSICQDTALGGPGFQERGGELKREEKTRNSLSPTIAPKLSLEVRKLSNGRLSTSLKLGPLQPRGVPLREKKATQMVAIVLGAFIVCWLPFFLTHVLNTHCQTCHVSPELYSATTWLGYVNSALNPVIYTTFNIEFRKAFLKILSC
#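 Agonist-mode cell screen: cells plated at 1500/well and incubated overnight at 37 °C, then exposed to library compounds for 90 min at 37 °C. Detection reagent was added for 30–60 min at room temperature, and luminescence was read.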
# D3 antag – blocks the human D3 dopamine receptor; P35462; D3R cells, DiscoveRx beta-arrestin luminescence, antagonist mode; hits give low values; max response, negative = inhibition, %; 360,000 tested, 2.5% active; in the data active = max response below about -50%; inconclusive = no clear call, values can overlap the other calls; note: % is set by controls: 0 for no effect and ±100 for the full control effect
#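 Cells expressing the human receptor were seeded at 1500 cells/well, incubated overnight at 37 degrees C in 5% CO2, then exposed to library compounds with dopamine controls for 90 minutes at 37 degrees C before luminescent detection.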
# TGFb inhibitor – blocks TGF-b signaling. HepG2 CAGA-GFP TGF-b/SMAD3 reporter, GFP fluorescence, 18 h; TGF-beta stimulated, 500 pg/mL final. Potency, µM (highest dose often 46.1 µM), inactives show at the highest dose activity, negative = inhibition, usual class: inhibitors. 410,000 tested, 1.2% active; note: potency is the fitted concentration of half-maximal effect; % is set by controls: 0 for no effect and ±100 for the full control effect; nearly all actives have a fitted effect of over 65% in size
#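 TGF-beta reporter screen: HEPG2 CAGA-GFP, 1% FBS, 500 pg/mL TGF-beta final, 18 h; per-cell GFP summed per well; curves fitted and categorized by class.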
# S2 tox – reduces viability in counter-screen for ATXN expression inhibitors | S2 cells (HEK-293 line with an ATXN2-luciferase reporter) viability, CellTiter-Fluor protease fluorescence, 24 h | Potency, µM (top dose mostly 56.7 µM), most hits filed as cytotoxic | 400,000 tested, 0.49% active; note: potency is the fitted concentration of half-maximal effect; nearly all actives have a fitted effect of over 40% in size
# * = called active by the depositor; i = inactive; ? = inconclusive; . = not tested or not shown; [ ] = remark or other dose. Unless noted, calls come from the whole dose curve; as a rule, active = well fitted curve in the direction sought with a large enough effect; inconclusive = small, poorly fitted or top-dose-only effect, or another doubt; inactive = no such curve, though single readings can be large; an effect the other way counts as inactive or inconclusive.
SMILES,HepG2 viability,ATXN2 expr inh,DRD3 agonist,D3 antag,TGFb inhibitor,S2 tox
CCC1CCCCN1C(=O)CSc1nc2c([nH]c3ccccc32)c(=O)n1-c1ccc(OC)cc1 (stereo unspecified),-6%,-2%,3,.,1%,i
COc1ccc(Nc2nc(Nc3ccc(OC)cc3OC)nc(N3CCOCC3)n2)c(OC)c1,-42%,.,40*,.,10%,.
CCN(CC)C(=O)C1CCCN(c2ncnc3c2cnn3-c2cccc(C)c2)C1 (stereo unspecified),-18%,-28%,5,53,-6%,i
CN(Cc1ccccc1)C(=O)c1ccc(Nc2nc(C(N)Cc3ccc(C(F)(F)F)cc3)cs2)nc1 (stereo unspecified),10µM*,?,5,30,?,32µM*
O=c1[nH]c2ccc(Cl)cc2c(-c2ccccc2)c1SC(=S)N1CCOCC1,-65%,-7%,0,22,13µM*,i
Cc1ccc(C)c(N2CCN(C(=O)c3cc4sccc4n3C)CC2)c1,-7%,13%,21,-14,?,i
CC(=O)OCc1cnc(C)c2oc(=O)c(C(=O)Nc3ccc(F)cc3C)cc12,-6%,6%,-4,.,0%,i
Cc1ccccc1-c1nc(S(=O)(=O)c2ccccc2)c(NCCCN2CCOCC2)o1,-29%,.,-6,-65*,-2%,i
Cc1ccc(C(=O)CSc2nnnn2C(C)C)c(C)c1,-5%,7.9µM*,-14,-13,-2%,i
CCN1CCN(C(=S)Nc2ccc(Cl)c(Cl)c2)CC1,6%,0%,-31,-50*,?,?
Cc1ccc(Sc2ncnc3onc(C)c23)cc1,-9%,11%,0,-15,-7%,i
Cc1[nH]n(-c2ccccc2)c(=O)c1/C=N/NC(=O)c1cccc([N+](=O)[O-])c1,-67%,14µM*,2,-10,?,?
CS(=O)(=O)c1nc(-c2ccccc2)cc(C(F)(F)F)n1,13µM*,?,-19,-120*,?,.
CCOC(=O)c1ccc(NC(=O)CCc2c(C)nc3c(c(C)nn3C(C)(C)C)c2C)cc1,-18%,?,21,.,?,i
CCOc1ccc(/C=N/N(C)c2ccccc2)cc1OC,-6%,84%,1,-54*,11%,i
C/C=C/c1cc(CN2CCN(c3ccc(OC)cc3)CC2)c(O)c(OC)c1,-5%,-5%,-24,?,?,i
COc1ccc(-n2nc(C(=O)N3CCCC(C)C3)c3c4ccccc4n(C)c3c2=O)cc1 (stereo unspecified),-13%,10%,10,.,0%,?
O=C(c1ccccc1)c1coc2c1C(=O)c1ccccc1C2=O,10µM*,-1%,-7,-13,?,i
Cc1ccc(Nc2c3c(nc4ccccc24)CCC3)cc1F,-56%,0%,-6,.,?,28µM*
COc1cc(OC)c(N(C)C(=O)c2sc3nc4n(c(=O)c3c2C)CCCC4)cc1Cl,-30%,.,-2,.,-21%,.
COc1ccccc1/C=C/c1nc(C#N)c(NC2CCCCC2)o1,-27%,.,-1,.,-16%,.
COc1ccc(CCNc2ncnc3c2cnn3-c2ccc(C)c(Cl)c2)cc1,-34%,22%,30*,.,?,i
Cc1c(Cl)cccc1Nc1nc(N)nc(CN2CCc3ccccc3C2)n1,-18%,19%,-15,-64*,0%,i
Cc1cnc(C)c(-c2cccc3c2OC(CNC(=O)C[C@@H]2C[C@@H](C)NC(=S)N2)C3)n1 (stereo partly specified),.,.,.,.,.,i
Cc1cccc(N2CCN(C(=O)CS(=O)(=O)c3cccc4nsnc34)CC2)c1C,-10%,3%,-12,.,5%,i
SMILES,HepG2 viability,ATXN2 expr inh,DRD3 agonist,D3 antag,TGFb inhibitor,S2 tox
Cc1cc(C2(c3ccc(O)c(C)c3)OC(=O)c3ccccc32)ccc1O,6%,-1%,-1,17,?,i
COc1ccc(OC)c(-c2cc(C(=O)Nc3sc4c(c3C#N)CCC(C)C4)c3ccccc3n2)c1 (stereo unspecified),-15%,0%,8,-11,7%,i
O=C(NC1(C(F)(F)F)C(=O)Nc2c1c(=O)[nH]c(=O)n2CCc1ccccc1)c1ccc(Cl)cc1Cl (stereo unspecified),-30%,10%,3,.,-6%,i
COc1cc2c(Oc3ccc4[nH]c(C)cc4c3F)ncnc2cc1OCCCN1CCCC1,.,34µM*,.,.,.,.
O=C1C=CC2(O[C@H](c3ccccc3)[C@@H](c3ccccc3)O2)[C@H](Sc2ccccc2O)C1,-103%,4µM*,-15,-118*,2.8µM*,.
COc1ccc(/C=N/NC(=O)c2nc(-c3ccccc3)n(-c3ccccc3)n2)c(O)c1,-5%,4µM*,4,-11,0%,i
Cc1ccc(Cn2nc(C)c(NC(=O)CSc3nc4c(c(C(F)(F)F)n3)CCc3ccccc3-4)c2C)cc1,4%,?,-6,6,0%,.
N#Cc1nc(COc2ccccc2)oc1NCCN1CCOCC1,-5%,16%,5,25,2%,i
C[N+](C)(C)CCCCCC[N+](C)(C)C,4%,-5%,-9,-22,25%,i
O=C(Cc1ccc(Cl)cc1)NCCS(=O)(=O)N1CCN(c2ccccc2F)CC1,-24%,-16%,-21,?,?,i
S=C(Nc1ccc(Cl)cc1Cl)NC1CCN(Cc2ccccc2)CC1,-33%,-10%,-6,-28,?,i
COc1ccc(CCNC(=O)c2cnn(-c3nccc(-c4cccs4)n3)c2C)cc1OC,.,.,.,.,.,i
CC(C)(C)NC(=O)COC(=O)CNC(=O)C1CCCCC1,11%,.,.,.,7%,.
c1ccc(C(c2ccccc2)c2noc(CN3CCC(c4ccncc4)CC3)n2)cc1,-5%,-14%,52*,-22,-5%,i
Cc1ccc(-c2csc(C3C(N)=NC(S)=C(C#N)C34CCCCC4)n2)cc1 (stereo unspecified),5%,17%,7,-72*,-2%,i
CN(C)c1ccc(/C=N\Nc2ccc([N+](=O)[O-])cc2[N+](=O)[O-])cc1Br,-9%,.,.,.,20%,.
Cc1ccc(-c2csc(-c3c[nH]c4ccccc34)n2)c(C)c1,20µM*,24%,-8,8,?,i
CC(=O)N[C@@H](CCC(N)=O)C(=O)O,.,5%,4,.,.,i
Cc1ccc(N2C(=O)CSC2c2cccs2)cc1 (stereo unspecified),7%,1%,12,-57*,-24%,i
O=C(O)c1ccc(S(=O)(=O)N2CCCc3ccccc32)cc1,5%,7%,-1,-2,13%,i
CO[C@H]1C=CO[C@@]2(C)Oc3c(C)c(O)c4c(O)c(c(/C=N/N5CCN(C6CCCC6)CC5)c(O)c4c3C2=O)NC(=O)/C(C)=C\C=C[C@H](C)[C@H](O)[C@@H](C)[C@@H](O)[C@@H](C)[C@H](OC(C)=O)[C@@H]1C,.,.,-5,.,.,.
Cc1ccccc1Cn1c(CN2CCC(C(=O)NCc3cccnc3)CC2)cc2ccccc21,-45%,?,-3,.,16µM*,.

# Source: PubChem BioAssay (National Center for Advancing Translational Sciences (NCATS))
